The text below walks through data of PubChem BioAssay.

SMILES strings stand for the structures.

The nature of the assay: RPMI8226 myeloma cell viability, profiling panel, resazurin fluorescence, basal, 24 h, PK04 Diversity Set (AID 1180).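 Further: RPMI8826 multiple myeloma cell line at 5000 cells per well; test concentration not given here.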 Particulars: higher = more signal. Background: Resazurin is reduced to fluorescent resorufin, in cell work by metabolically active cells.
As to `COCCOC(=O)N1C(=O)[C@@]2(c3cc(C#CCC(C(=O)OC)C(=O)OC)ccc31)[C@H](C(=O)N1CCN(c3ncccn3)CC1)[C@H]1C(=O)O[C@H](c3ccccc3)[C@H](c3ccccc3)N1[C@@H]2c1ccccc1OCCO`, the z-score was -0.5.

In turn, `CN1C(=O)C2C=CC(C(O)c3ccccc3)N(N(c3ccccc3)c3ccccc3)C2C1=O` (centres undefined) had a z-score of -0.323.

In turn, `COc1ccc([Si](C)(C)[C@H]2[C@H](CC(=O)N3Cc4ccccc4C[C@H]3CO)O[C@@]3(C(=O)N(Cc4cccc(N5CCC5=O)c4)c4ccccc43)[C@@H]2C)cc1` registered a z-score of -2.01.

For the molecule `C=CCC(OC(C)=O)[C@@H]1[C@@H](N(Cc2ccc(-c3cccc(C(F)(F)F)c3)o2)C(=O)c2ccc(C)cc2)c2cc(OCCCO)ccc2N1C(=O)Cc1ccc2ccccc2c1` (some centres undefined), the z-score is 1.22.

`Oc1ccc2cc[n+](Cc3sc4ccccc4c3Cl)cc2c1` yielded a z-score of -0.624.

On to `COC(=O)C(CC#Cc1ccc2c(c1)[C@]1(C(=O)N2)[C@H](c2ccc(OCCO)cc2)N2[C@H](c3ccccc3)[C@H](c3ccccc3)OC(=O)[C@H]2[C@@H]1C(=O)N1CCc2cc(OC)c(OC)cc2C1)C(=O)OC`, for which the z-score is -0.368.

The molecule `COc1ccc(CCNC(=O)[C@@]2(Sc3ccc(C)cc3)CC(=O)N(C(C)C)[C@@H]2c2ccc(CO)cc2I)cc1` displayed a z-score of -2.47.

The molecule `CN(C)CCCC[C@@H]1NC(=O)[C@@H]2C[C@H](C(=O)NCCCCCCN)[C@H](c3cccc(OCCO)c3)N2C1=O` yielded a z-score of -0.851.

`C=CCN1C(=O)[C@]2(O[C@H](CCn3cc([C@H](O)c4ccccc4)nn3)[C@@H]([Si](C)(C)c3ccc(OC)cc3)[C@@H]2C)c2ccccc21` showed a z-score of -1.69.

Take `COC(=O)C(CC#Cc1ccc2c(c1)[C@]1(C(=O)N2)[C@H](C(=O)Nc2nc3ccccc3s2)[C@H]2C(=O)O[C@H](c3ccccc3)[C@H](c3ccccc3)N2[C@@H]1c1ccc(O)cc1)C(=O)OC`: the z-score was -2.

Turning to `COc1cc2c(cc1O)C(c1cccs1)N(C)CC2` (centres undefined), the z-score was -0.468.

Molecule `C=CC[C@]1(C(=O)NCc2ccccc2)N=C(c2ccc(OCCCO)cc2)O[C@H]1c1ccccc1N=[N+]=[N-]` showed a z-score of -1.31.

For the molecule `O=C(c1ccccc1)N1Cc2ccccc2C[C@@]2(COC(c3ccc(OCCCO)cc3)=N2)C1=O`, the z-score was 0.263.

As for `C=C[C@H](C)[C@@H](OC(=O)Nc1ccc(OC)cc1)c1ccc(O)c2ccccc12`, the z-score is -2.9.

Consider `CCC(CC)C(O)C1C=CC2C(=O)NC(=O)C2N1Nc1ccc(Cl)cc1Cl` (centres undefined), for which the z-score was -1.52.

Regarding `COc1ccc(C#Cc2ccc3c(c2)[C@]2(C(=O)N3)[C@H](c3ccccc3OCCO)N3[C@H](c4ccccc4)[C@H](c4ccccc4)OC(=O)[C@H]3[C@@H]2C(=O)Nc2nc3ccccc3s2)cc1`, the z-score was -1.76.

`O=C(CS)NCCCCCCNC(=O)[C@@H]1C[C@@H]2C(=O)N[C@@H](Cc3ccccc3)C(=O)N2[C@@H]1c1cccc(OCCO)c1` gave a z-score of -0.549.

`CC(C)N1C(=O)c2ccccc2[C@](C)(C(=O)NCCN2CCOCC2)[C@@H]1c1ccc(CO)cc1` showed a z-score of -0.44.

Regarding `CCCC=C(CCC)[C@@H](NC(=O)c1cccs1)c1ccc(C(F)(F)F)cc1`, the z-score amounted to 0.455.

Take `C[N+](C)(C)CCCCNC(=O)[C@@H]1C[C@@H]2C(=O)N[C@@H](Cc3ccccc3)C(=O)N2[C@@H]1c1cccc(OCCO)c1`: the z-score was determined as 0.0965.

For `Cc1ccc(S[C@]2(C(=O)NC3CC3)CC(=O)N(Cc3ccccc3)[C@@H]2c2ccc(CO)cc2I)cc1`, the z-score was -1.71.

On to `CCOC(=O)C1=C[C@@H](C(C)(C)C)N(S(=O)(=O)c2ccc(C)cc2)[C@H]1c1ccc(F)cc1`, for which the z-score is -2.36.

`COc1ccc(C(O)C2C=CC3C(=O)N(Cc4ccccc4)C(=O)C3N2n2cnnc2)cc1OCc1ccccc1` (centres undefined) displayed a z-score of 0.329.

`CC1CC/C=C\[C@H]2OC34C=CCN(C(C)(C)C)C(=O)[C@H]3N(CCO)C(=O)[C@@H]4C2C(=O)O1` (some centres undefined): the z-score was -0.138.
